Results reported in PubChem BioAssay AID1159580 (chemical genetic matrix, 2015).
In all, about 5,500 compounds went through this assay and about 2,000 (36%) were called active. Inconclusive results (about 18%) are left out. Cut-off read from the data, not from the text of the source: active = normalized growth mostly below about 0.91 (no sharp cut-off); inconclusive = no clear call, values can overlap the other calls; inactive = mostly above about 0.92. The list shows a part of the results.

Experiment: chemical genetic growth profiling, strain panel (AID 1159580);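 note: tested at 20 µM; growth read once vehicle control cultures reached saturation at 30 °C; 1 = growth at the plate median or of vehicle wells; lower values mean less growth of the strain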
Details: growth OD

Measured: normalized growth

O=C1NS(=O)(=O)c2ccccc21
inactive: S. cerevisiae deletion strains, locus YJR066W, strain TOR1, stronger effect = lower value 0.939 | S. cerevisiae deletion strains, locus YKL009W, strain mrt4, stronger effect = lower value 0.988 | S. cerevisiae deletion strains, locus YKL068W, stronger effect = lower value 1 | S. cerevisiae deletion strains, locus YKL085W, strain MDH1 (second series), stronger effect = lower value 0.994 | S. cerevisiae deletion strains, locus YKL085W, strain MDH1, stronger effect = lower value 0.994 | S. cerevisiae deletion strains, locus YKL160W, strain elf1, stronger effect = lower value 0.991 | S. cerevisiae deletion strains, locus YKL190W, strain CNB1, stronger effect = lower value 1.01 | S. cerevisiae deletion strains, locus YKR001C, strain vps1, stronger effect = lower value 0.996 | S. cerevisiae deletion strains, locus YKR026C, strain gcn3, stronger effect = lower value 1.03 | S. cerevisiae deletion strains, locus YKR091W, strain srl3, stronger effect = lower value 1.01 | S. cerevisiae deletion strains, locus YLL001W, strain dnm1, stronger effect = lower value 0.986 | S. cerevisiae deletion strains, locus YLL026W, stronger effect = lower value 1.02 | S. cerevisiae deletion strains, locus YLL041C, strain sdh2, stronger effect = lower value 1.02 | S. cerevisiae deletion strains, locus YLR027C, strain aat2, stronger effect = lower value 1.02 | S. cerevisiae deletion strains, locus YLR039C, strain RIC1, stronger effect = lower value 1.01 | S. cerevisiae deletion strains, locus YLR058C, strain SHM2, stronger effect = lower value 1.02 | S. cerevisiae deletion strains, locus YLR102C, strain apc9, stronger effect = lower value 0.979 | S. cerevisiae deletion strains, locus YLR113W, strain HOG1, stronger effect = lower value 0.978 | S. cerevisiae deletion strains, locus YLR221C, strain rsa3, stronger effect = lower value 1.06 | S. cerevisiae deletion strains, locus YLR258W, strain gsy2, stronger effect = lower value 1.03 | S. cerevisiae deletion strains, locus YLR262C, strain YPT6 (second series), stronger effect = lower value 1.01 | S. cerevisiae deletion strains, locus YLR262C, strain YPT6, stronger effect = lower value 1.02 | S. cerevisiae deletion strains, locus YLR268W, strain sec22, stronger effect = lower value 0.978 | S. cerevisiae deletion strains, locus YLR320W, strain mms22, stronger effect = lower value 1.06 | S. cerevisiae deletion strains, locus YLR330W, strain CHS5, stronger effect = lower value 1 | S. cerevisiae deletion strains, locus YLR342W, strain FKS1 (second series), stronger effect = lower value 0.968 | S. cerevisiae deletion strains, locus YLR342W, strain FKS1, stronger effect = lower value 1.03 | S. cerevisiae deletion strains, locus YLR357W, strain rsc2, stronger effect = lower value 1.01 | S. cerevisiae deletion strains, locus YLR370C, strain arc18, stronger effect = lower value 1.02 | S. cerevisiae deletion strains, locus YLR371W, strain rom2, stronger effect = lower value 0.983 | S. cerevisiae deletion strains, locus YLR384C, strain iki3, stronger effect = lower value 1.04 | S. cerevisiae deletion strains, locus YLR418C, strain cdc73, stronger effect = lower value 0.989 | S. cerevisiae deletion strains, locus YML016C, strain PPZ1, stronger effect = lower value 1.01 | S. cerevisiae deletion strains, locus YML032C, strain rad52, stronger effect = lower value 0.986 | S. cerevisiae deletion strains, locus YML120C, strain ndi1, stronger effect = lower value 0.995 | S. cerevisiae deletion strains, locus YML124C, strain tub3, stronger effect = lower value 0.999 | S. cerevisiae deletion strains, locus YMR058W, strain fet3, stronger effect = lower value 1.03 | S. cerevisiae deletion strains, locus YMR078C, strain ctf18, stronger effect = lower value 0.989 | S. cerevisiae deletion strains, locus YMR125W, strain sto1, stronger effect = lower value 0.999 | S. cerevisiae deletion strains, locus YMR129W, stronger effect = lower value 1.02 | S. cerevisiae deletion strains, locus YMR205C, strain PFK2, stronger effect = lower value 1.03 | S. cerevisiae deletion strains, locus YMR223W, strain ubp8, stronger effect = lower value 0.985 | S. cerevisiae deletion strains, locus YMR231W, strain pep5, stronger effect = lower value 1.02 | S. cerevisiae deletion strains, locus YMR307W, strain GAS1, stronger effect = lower value 0.935 | S. cerevisiae deletion strains, locus YNL067W, strain RPL9B, stronger effect = lower value 1.01 | S. cerevisiae deletion strains, locus YNL071W, strain lat1, stronger effect = lower value 1.01 | S. cerevisiae deletion strains, locus YNL153C, strain GIM3, stronger effect = lower value 1.03 | S. cerevisiae deletion strains, locus YNL183C, strain NPR1, stronger effect = lower value 0.931 | S. cerevisiae deletion strains, locus YNL209W, strain ssb2, stronger effect = lower value 1 | S. cerevisiae deletion strains, locus YNL233W, strain BNI4, stronger effect = lower value 1.02 | S. cerevisiae deletion strains, locus YNL248C, strain rpa49, stronger effect = lower value 1.08 | S. cerevisiae deletion strains, locus YNL250W, strain rad50, stronger effect = lower value 0.985 | S. cerevisiae deletion strains, locus YNL271C, strain bni1, stronger effect = lower value 0.986 | S. cerevisiae deletion strains, locus YNL298W, strain CLA4, stronger effect = lower value 0.987 | S. cerevisiae deletion strains, locus YNL307C, strain MCK1, stronger effect = lower value 0.99 | S. cerevisiae deletion strains, locus YNL322C, strain KRE1 (second series), stronger effect = lower value 1.02 | S. cerevisiae deletion strains, locus YNR049C, strain mso1, stronger effect = lower value 1.02 | S. cerevisiae deletion strains, locus YNR052C, strain pop2, stronger effect = lower value 0.981 | S. cerevisiae deletion strains, locus YOL006C, strain TOP1, stronger effect = lower value 1.08 | S. cerevisiae deletion strains, locus YOL012C, strain htz1 1.16 | S. cerevisiae deletion strains, locus YOL147C, strain pex11, stronger effect = lower value 0.992 | S. cerevisiae deletion strains, locus YOR001W, strain rrp6, stronger effect = lower value 1.06 | S. cerevisiae deletion strains, locus YOR061W, strain CKA2, stronger effect = lower value 1.02 | S. cerevisiae deletion strains, locus YOR069W, strain VPS5, stronger effect = lower value 1.01 | S. cerevisiae deletion strains, locus YOR070C, strain gyp1, stronger effect = lower value 1.02 | S. cerevisiae deletion strains, locus YOR080W, strain dia2, stronger effect = lower value 1.03 | S. cerevisiae deletion strains, locus YOR083W, strain WHI5, stronger effect = lower value 0.981 | S. cerevisiae deletion strains, locus YOR106W, strain vam3, stronger effect = lower value 0.977 | S. cerevisiae deletion strains, locus YOR136W, strain idh2, stronger effect = lower value 0.986 | S. cerevisiae deletion strains, locus YOR144C, strain elg1, stronger effect = lower value 0.993 | S. cerevisiae deletion strains, locus YOR184W, strain ser1, stronger effect = lower value 0.987 | S. cerevisiae deletion strains, locus YOR231W, strain MKK1, stronger effect = lower value 0.985 | S. cerevisiae deletion strains, locus YOR265W, strain rbl2, stronger effect = lower value 1.03 | S. cerevisiae deletion strains, locus YOR270C, strain vph1, stronger effect = lower value 1.06 | S. cerevisiae deletion strains, locus YOR290C, strain snf2, stronger effect = lower value 0.963 | S. cerevisiae deletion strains, locus YOR316C, strain cot1, stronger effect = lower value 0.983 | S. cerevisiae deletion strains, locus YPL051W, strain arl3, stronger effect = lower value 1.02 | S. cerevisiae deletion strains, locus YPL078C, strain atp4, stronger effect = lower value 0.98 | S. cerevisiae deletion strains, locus YPL106C, strain sse1, stronger effect = lower value 0.997 | S. cerevisiae deletion strains, locus YPL240C, strain hsp82, stronger effect = lower value 1.01 | S. cerevisiae deletion strains, locus YPL241C, strain CIN2, stronger effect = lower value 1 | S. cerevisiae deletion strains, locus YPL256C, strain CLN2, stronger effect = lower value 0.979 | S. cerevisiae deletion strains, locus YPR119W, strain clb2, stronger effect = lower value 0.982 | S. cerevisiae deletion strains, locus YPR141C, strain kar3, stronger effect = lower value 0.982 | S. cerevisiae deletion strains, locus YPR163C, strain tif3, stronger effect = lower value 0.986 | S. cerevisiae deletion strains, locus YPR167C, strain met16, stronger effect = lower value 0.984 | S. cerevisiae deletion strains, strain wtn01, stronger effect = lower value 0.974 | S. cerevisiae strains, strain wild type, stronger effect = lower value 1.01
